Assay outcomes deposited in PubChem BioAssay by National Center for Advancing Translational Sciences (NCATS).
Marburg entry inh = qHTS for inhibitors of binding or entry into cells for Marburg Virus. Marburg virus pseudotyped entry inhibition, cell reporter. Potency, µM (series often up to 37.8 µM), most hits filed as inhibitors. actives 1.8% (n = 300,000). AID 540276, 2011; calls by dose curve; tested in HEK293 cells
Pf growth 96h = Primary qHTS for delayed death inhibitors of the malarial parasite plastid, 96 hour incubation; P. falciparum luciferase reporter growth, 96 h; Potency, µM (titrated, usually from 28.7 µM), hits mostly inhibitors; actives 6.9% (n = 320,000); AID 504834, 2011
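P. falciparum expressing integrated firefly luciferase, in erythrocytes at 2% hematocrit, 0.05% parasitemia, incubated with compounds 96 h at 37 C, 5% CO2. Growth inhibition read as loss of luminescence; two-generation exposure targets delayed-death apicoplast inhibitors.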
Lassa entry inh = qHTS for Inhibitors of binding or entry into cells for Lassa Virus | Lassa virus pseudotype entry inhibition, cell reporter | Potency, µM (titrated, usually from 37.9 µM), most hits filed as inhibitors | actives 1.2% (n = 300,000); calls by dose curve; tested in HEK293 cells; further: nearly all actives have a fitted effect of over 50% in size
Cycloheximide cs = Cycloheximide Counterscreen for Small Molecule Inhibitors of Shiga Toxin | max response, % | actives 12% (n = 300,000) | cell reporter, cycloheximide protein synthesis inhibition counterscreen; in the data active means max response mostly above about 13%, no sharp cut-off; inactive means mostly below about 14%; further: read at 38.3 µM for the half of the compounds with a filed dose
Pf growth 48h = Primary qHTS for delayed death inhibitors of the malarial parasite plastid, 48 hour incubation | P. falciparum luciferase growth in erythrocytes, 48 h | Potency, µM (doses to about 28.7 µM), usual class: inhibitors | actives 5.9% (n = 310,000)
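Here the parasites carry a stable luciferase gene and grow inside erythrocytes in Albumax-based RPMI medium with compound for one erythrocytic cycle. Activity is scored as loss of luminescent signal.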
Shiga inhibitor = A qHTS for Small Molecule Inhibitors of Shiga Toxin; inhibition, % at 38.7 µM; actives 9.2% (n = 290,000); Vero cells, Shiga toxin protein synthesis inhibition reporter; AID 2315, 2010; in the data active means inhibition mostly above about 28%, no sharp cut-off; inactive means mostly below about 43%
A number is an active result; [ ] = another dose, or the depositor's remark. The list is not random: actives were taken first. Their share in the collection is about 19%. Unless noted, the call rests on the fitted dose curve; in most records, active means well fitted inhibition curve with a large enough effect; inconclusive means small, poorly fitted or top-dose-only effect, or another doubt; inactive means no such curve, though single readings can be large or run the other way.

Results for O=C(Nc1ccc(Cl)c(C(F)(F)F)c1)c1ccco1 ?
Marburg entry inh: inactive; Pf growth 96h: inactive; Lassa entry inh: inactive; Cycloheximide cs: 13; Pf growth 48h: inactive; Shiga inhibitor: inactive

How did COC(=O)c1sccc1OCc1cccc(OC)c1 do in these assays?
Pf growth 96h: inconclusive; Cycloheximide cs: inactive; Pf growth 48h: inactive; Shiga inhibitor: inactive

What do the screens show for `CCCCN(CCCC)CCCNC(=O)Cn1cc2c(n1)-c1c(oc(C(=O)N3CCCC3)c1C)CC2`?
Pf growth 96h: inconclusive; Lassa entry inh: inactive; Cycloheximide cs: inactive; Pf growth 48h: 11.7µM; Shiga inhibitor: inactive

What do the screens show for `Clc1cccc(Cl)c1C1=NOC(c2nnc(-c3ccccc3)o2)C1` (centres undefined)?
Pf growth 96h: inactive; Cycloheximide cs: 50; Pf growth 48h: inactive; Shiga inhibitor: 108

Results for CCC(=O)Nc1cccc(-c2cc3ccccc3oc2=O)c1 ?
Marburg entry inh: inactive; Pf growth 96h: inactive; Lassa entry inh: inactive; Cycloheximide cs: 61; Pf growth 48h: inactive; Shiga inhibitor: 83

How did O=C(O)c1ccccc1-c1nc2ccccc2[nH]1 do in these assays?
Marburg entry inh: inconclusive; Pf growth 96h: inconclusive; Lassa entry inh: inactive; Cycloheximide cs: inactive; Pf growth 48h: inactive; Shiga inhibitor: inactive

Results for COCCN(CCOc1cc(C)cc(C)c1)Cc1ccc(Cl)cc1 ?
Marburg entry inh: inconclusive; Pf growth 96h: inconclusive; Lassa entry inh: inactive; Cycloheximide cs: inactive; Pf growth 48h: inconclusive; Shiga inhibitor: inactive

How did Cc1cc(C)nc(SCC(=O)NCC2COc3ccccc3O2)n1 (centres undefined) do in these assays?
Pf growth 96h: inactive; Pf growth 48h: inactive

What do the screens show for `O=C(NCCNC(=O)c1ccccn1)c1ccc(F)cc1`?
Marburg entry inh: inactive; Pf growth 96h: inactive; Lassa entry inh: inactive; Cycloheximide cs: inactive; Pf growth 48h: inactive; Shiga inhibitor: inactive

Results for O=C(Nc1nc2ccccc2s1)c1cc(-c2ccco2)nc2ccccc12 ?
Marburg entry inh: inactive; Pf growth 96h: inactive; Lassa entry inh: inactive; Cycloheximide cs: 50; Pf growth 48h: inactive; Shiga inhibitor: 60

Results for COc1ccccc1NC(=O)N1CCCC1 ?
Marburg entry inh: inactive; Pf growth 96h: inconclusive; Lassa entry inh: inconclusive; Cycloheximide cs: inactive; Pf growth 48h: inactive; Shiga inhibitor: inactive

What do the screens show for `OCC1(CCOc2ccccc2)CCN(Cc2ccccc2C(F)(F)F)CC1`?
Marburg entry inh: inactive; Pf growth 96h: 8.3µM; Lassa entry inh: inactive; Cycloheximide cs: inactive; Pf growth 48h: inactive; Shiga inhibitor: inactive

How did Clc1cccc(Oc2ncc(CN3CCOCC3)s2)c1 do in these assays?
Marburg entry inh: inactive; Pf growth 96h: inactive; Lassa entry inh: inactive; Cycloheximide cs: 20; Pf growth 48h: inactive; Shiga inhibitor: inactive

What do the screens show for `C=CCn1c(SCC(=O)Nc2ccccc2OC)nc2c([nH]c3ccccc32)c1=O`?
Pf growth 96h: 4.1µM; Cycloheximide cs: inactive; Pf growth 48h: inconclusive; Shiga inhibitor: inactive

What do the screens show for `CCc1ccc2[nH]c(=O)c(CN(Cc3ccc(F)cc3)C(c3nnnn3CCN3CCOCC3)C(C)C)cc2c1` (centres undefined)?
Marburg entry inh: inactive; Pf growth 96h: inactive; Lassa entry inh: inactive; Cycloheximide cs: 43; Pf growth 48h: inactive; Shiga inhibitor: 28

What do the screens show for `O=C(CN(C(=O)CNC(=O)c1cccs1)c1ccc(F)cc1)NC1CCCC1`?
Marburg entry inh: inactive; Pf growth 96h: inactive; Lassa entry inh: inactive; Cycloheximide cs: inactive; Pf growth 48h: inactive; Shiga inhibitor: inactive

What do the screens show for `CCCCCn1c(SCC(=O)CC(=O)OCC)nc2cc(C(=O)N3CCC(C(N)=O)CC3)ccc2c1=O`?
Marburg entry inh: inactive; Pf growth 96h: inactive; Lassa entry inh: inconclusive; Cycloheximide cs: inactive; Pf growth 48h: inconclusive; Shiga inhibitor: inactive

Results for CC(=O)Nc1ccc(SCC(c2ccccc2)N2CCN(CCc3ccccc3)CCC2=O)cc1 (centres undefined) ?
Cycloheximide cs: inactive; Shiga inhibitor: inactive

What do the screens show for `CN(C1=NC(=O)C(CC(=O)Nc2ccc(Br)cc2)S1)c1ccc(O)cc1` (centres undefined)?
Marburg entry inh: inactive; Pf growth 96h: 5.22µM; Lassa entry inh: inconclusive; Cycloheximide cs: inactive; Pf growth 48h: inactive; Shiga inhibitor: inactive

How did Cc1ccc(C(=O)/C=C/c2ccc(-c3ccccc3[N+](=O)[O-])o2)cc1 do in these assays?
Marburg entry inh: inactive; Pf growth 96h: inactive; Lassa entry inh: inactive; Cycloheximide cs: inactive; Pf growth 48h: inactive; Shiga inhibitor: inactive

Results for Cc1cnc(NC(=O)c2cc3c(C)nn(-c4ccccc4)c3s2)s1 ?
Marburg entry inh: inactive; Pf growth 96h: inconclusive; Lassa entry inh: inactive; Cycloheximide cs: inactive; Pf growth 48h: 6.6µM; Shiga inhibitor: inactive

How did O=C(Nc1nc2c(s1)CCCC2)c1cc(-c2ccc3c(c2)OCO3)nc2ccccc12 do in these assays?
Pf growth 96h: inactive; Cycloheximide cs: 26.3; Pf growth 48h: inactive; Shiga inhibitor: inactive

How did Cn1cnnc1SCC(=O)c1ccc2c(c1)OCCO2 do in these assays?
Marburg entry inh: inconclusive; Pf growth 96h: inactive; Lassa entry inh: inactive; Cycloheximide cs: inactive; Shiga inhibitor: 49

What do the screens show for `C/C(=N\NC(=O)c1c(C)nc2ccccn12)c1ccccc1F`?
Marburg entry inh: inactive; Pf growth 96h: inactive; Lassa entry inh: inactive; Cycloheximide cs: inactive; Pf growth 48h: inactive; Shiga inhibitor: inactive

Results for CCCC(=O)Nc1ccc(NC(=O)c2ccccc2Cl)nc1 ?
Marburg entry inh: inactive; Pf growth 96h: inconclusive; Lassa entry inh: inactive; Cycloheximide cs: 40; Pf growth 48h: inactive; Shiga inhibitor: inactive

What do the screens show for `CCCc1nnc(NC(=O)CCC(=O)NC2CCCCCC2)s1`?
Marburg entry inh: inactive; Pf growth 96h: inconclusive; Lassa entry inh: inactive; Cycloheximide cs: inactive; Pf growth 48h: inactive; Shiga inhibitor: inactive

How did CN(CCc1cn[nH]c1)Cc1nc(C(c2ccccc2)c2ccccc2)no1 do in these assays?
Marburg entry inh: inactive; Pf growth 96h: inactive; Lassa entry inh: inactive; Cycloheximide cs: inactive; Pf growth 48h: inconclusive; Shiga inhibitor: inactive

Results for CCCOc1ccc(N2C(=O)CC(SCCc3nc4ccccc4[nH]3)C2=O)cc1 (centres undefined) ?
Pf growth 96h: inactive; Cycloheximide cs: inactive; Pf growth 48h: inactive; Shiga inhibitor: inactive

What do the screens show for `O=C(O)CCC(=O)N1N=C(c2ccccc2)CC1c1ccc2nccnc2c1` (centres undefined)?
Marburg entry inh: inconclusive; Pf growth 96h: inactive; Lassa entry inh: inactive; Cycloheximide cs: inactive; Pf growth 48h: inactive; Shiga inhibitor: inactive

Results for Cc1nc2c(C(=O)Nc3ccc(N4CCCC(O)C4)cc3)snc2c(=O)[nH]1 (centres undefined) ?
Pf growth 96h: inconclusive; Cycloheximide cs: inactive; Pf growth 48h: 1.7µM; Shiga inhibitor: inactive

What do the screens show for `Cc1cc(-c2nc3ncccc3o2)ccc1NC(=S)NC(=O)C(C)C`?
Marburg entry inh: inactive; Pf growth 96h: inactive; Lassa entry inh: inactive; Cycloheximide cs: inactive; Pf growth 48h: inactive; Shiga inhibitor: inactive

What do the screens show for `O=C(Nc1cccc(C(F)(F)F)c1)C1CCN(S(=O)(=O)c2cnc[nH]2)CC1`?
Marburg entry inh: inactive; Pf growth 96h: inactive; Lassa entry inh: inactive; Cycloheximide cs: inactive; Pf growth 48h: inactive; Shiga inhibitor: inactive

Results for CC1CCN(C(=O)c2cc3nc(-c4ccccc4)cc(-c4ccccc4)n3n2)CC1 ?
Marburg entry inh: inconclusive; Pf growth 96h: 6.57µM; Lassa entry inh: inactive; Cycloheximide cs: inactive; Shiga inhibitor: inactive
